About 8,800 targets were measured; listed, in parts, are those with a hit and a random draw of the rest. About 0.5% of all pairs of compound and target were hits. Unmarked numbers belong to inactive results.
Tests used:
Test in all cases: log2 fold change, soluble protein after heating vs DMSO (PISA); higher = thermal stabilisation; K562 lysate, 10 uM; active = over 0.2 and 3.5 SD of the protein, either way, in both replicates (recomputed)
[1] = compound: CN1CC[C@H](c2c(O)cc(O)c3c(=O)cc(-c4ccccc4Cl)oc23)[C@H](O)C1 [alvocidib]
Method in brief: (§1)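 K562 pellets were dounce-homogenised in PBS pH 7.4 with 1 mM MgCl2, and the crude extract at 1 mg/mL protein was treated with 10 μM compound for 30 min. Aliquots were heated for 3 min across 48°C-58°C, pooled, and brought to 0.5% NP-40 at 4°C; soluble protein was the supernatant after 21,000xg for 90 min. Soluble protein was quantified by TMTpro 16plex LC-MS/MS with channel sums equalised, and reported as log2 fold change in thermal stability against DMSO controls, with values from duplicates.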

[2] = compound: CN1CCc2c(c3ccccc3n2Cc2ccc(C(=O)NO)cc2)C1 [Tubastatin A]
Method in brief: as §1

[3] = compound: CNC(=O)C1=CC=CC=C1NC2=NC(=NC=C2Cl)NC3=C(C=C(C=C3)N4CCOCC4)OC
Method in brief: as §1

[4] = compound: CNC(=O)c1ccc(Nc2ncc(C(F)(F)F)c(NCc3nccnc3N(C)S(C)(=O)=O)n2)cc1 [defactinib]
Method in brief: as §1

[5] = compound: CNc1nc(-c2ccc3c(N)n[nH]c3c2)cc(N2C[C@@H](C(=O)NC3CCCCC3)CC[C@H]2C)n1
Method in brief: as §1

[6] = compound: COC(=O)N[C@@H](C)CNc1nccc(-c2cn(C(C)C)nc2-c2cc(Cl)cc(NS(C)(=O)=O)c2F)n1 [encorafenib]
Method in brief: as §1

[7] = compound: COC(=O)[C@H](CCSC)NC(=O)C1=C(C=C(C=C1)NC[C@H](CS)N)C2=CC=CC=C2
Method in brief: as §1

[8] = compound: COc1cc(Nc2ncc3c(n2)-c2ccc(Cl)cc2C(c2c(F)cccc2OC)=NC3)ccc1C(=O)O [alisertib]
Method in brief: as §1

[9] = compound: COc1cc2nc(-c3cc(F)ccc3O)nc(N[C@@H]3CNC[C@H]3C(C)(C)O)c2cc1OC
Method in brief: as §1

[10] = compound: COc1cc2ncnc(Nc3ccc(F)c(Cl)c3)c2cc1OCCCN1CCOCC1 [gefitinib]
Method in brief: as §1

[11] = compound: CS(=O)(=O)CCNCc1ccc(-c2ccc3ncnc(Nc4ccc(OCc5cccc(F)c5)c(Cl)c4)c3c2)o1 [lapatinib]
Method in brief: as §1

[12] = compound: CS(=O)(=O)N1CCN(Cc2cc3nc(-c4cccc5[nH]ncc45)nc(N4CCOCC4)c3s2)CC1 [pictilisib]
Method in brief: as §1

[13] = compound: C[C@@H](Oc1cc(-c2cnn(C3CCNCC3)c2)cnc1N)c1c(Cl)ccc(F)c1Cl [crizotinib]
Method in brief: as §1

[14] = compound: C[C@H](C1=CC=C(C=C1)C(=O)NC2=C3C=CNC3=NC=C2)N
Method in brief: as §1

[15] = compound: C[C@H](Nc1ncnc2nc[nH]c12)c1cc2cccc(Cl)c2c(=O)n1-c1ccccc1 [duvelisib]
Method in brief: as §1

[16] = compound: Cc1cc(Nc2cc(CN3CCOCC3)c3nc(C)c(Cc4ccc(Cl)cc4F)n3n2)n[nH]1 [gandotinib]
Method in brief: as §1

[17] = compound: Cc1cc(Nc2cc(N3CCN(C)CC3)nc(Sc3ccc(NC(=O)C4CC4)cc3)n2)n[nH]1 [tozasertib]
Method in brief: as §1

[18] = compound: Cc1ccc(-n2nc(C(C)(C)C)cc2NC(=O)Nc2ccc(OCCN3CCOCC3)c3ccccc23)cc1 [doramapimod]
Method in brief: as §1

[19] = compound: Cc1ccc(NC(=O)c2ccc(CN3CC[C@H](N(C)C)C3)c(C(F)(F)F)c2)cc1Nc1nccc(-c2cncnc2)n1 [bafetinib]
Method in brief: as §1

[20] = compound: Cc1cccc(CC(=O)N2CCc3c2ccc(-c2cn(C)c4ncnc(N)c24)c3F)n1
Method in brief: as §1

Chain of UniProt Q1MSJ5 (Q1MSJ5 whole entry, looked up): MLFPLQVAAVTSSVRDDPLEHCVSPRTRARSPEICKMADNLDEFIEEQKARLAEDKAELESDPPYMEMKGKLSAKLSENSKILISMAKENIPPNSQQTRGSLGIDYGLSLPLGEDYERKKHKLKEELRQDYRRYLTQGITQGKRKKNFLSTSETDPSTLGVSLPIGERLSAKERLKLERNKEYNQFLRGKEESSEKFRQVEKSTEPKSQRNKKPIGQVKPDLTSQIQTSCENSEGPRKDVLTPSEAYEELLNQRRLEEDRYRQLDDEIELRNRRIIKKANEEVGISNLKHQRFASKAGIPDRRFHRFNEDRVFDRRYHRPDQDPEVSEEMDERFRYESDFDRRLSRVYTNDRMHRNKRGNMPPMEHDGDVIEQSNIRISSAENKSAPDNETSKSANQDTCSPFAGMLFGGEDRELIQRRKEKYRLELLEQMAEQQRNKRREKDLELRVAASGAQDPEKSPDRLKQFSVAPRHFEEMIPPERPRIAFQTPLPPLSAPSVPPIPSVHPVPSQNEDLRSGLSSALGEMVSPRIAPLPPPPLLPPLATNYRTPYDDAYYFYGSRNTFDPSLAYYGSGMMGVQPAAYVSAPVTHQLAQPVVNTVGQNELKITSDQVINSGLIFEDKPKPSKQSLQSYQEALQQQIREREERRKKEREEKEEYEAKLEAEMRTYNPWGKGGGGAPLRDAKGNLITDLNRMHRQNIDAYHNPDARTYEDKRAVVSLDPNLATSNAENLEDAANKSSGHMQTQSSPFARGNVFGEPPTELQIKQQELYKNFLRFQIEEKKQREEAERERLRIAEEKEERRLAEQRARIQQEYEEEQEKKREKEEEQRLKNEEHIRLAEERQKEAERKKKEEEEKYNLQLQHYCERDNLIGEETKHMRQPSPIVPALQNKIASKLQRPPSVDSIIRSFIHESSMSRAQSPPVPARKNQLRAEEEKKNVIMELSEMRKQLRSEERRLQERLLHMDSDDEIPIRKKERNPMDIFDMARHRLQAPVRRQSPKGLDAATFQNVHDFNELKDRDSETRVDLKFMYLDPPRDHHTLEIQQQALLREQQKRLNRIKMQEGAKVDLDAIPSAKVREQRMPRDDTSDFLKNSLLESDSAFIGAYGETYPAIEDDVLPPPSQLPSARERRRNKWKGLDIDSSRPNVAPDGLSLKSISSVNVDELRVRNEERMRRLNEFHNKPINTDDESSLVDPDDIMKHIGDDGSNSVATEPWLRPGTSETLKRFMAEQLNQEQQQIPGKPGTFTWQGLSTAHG
Chain of UniProt P68400 (P68400 whole entry, looked up): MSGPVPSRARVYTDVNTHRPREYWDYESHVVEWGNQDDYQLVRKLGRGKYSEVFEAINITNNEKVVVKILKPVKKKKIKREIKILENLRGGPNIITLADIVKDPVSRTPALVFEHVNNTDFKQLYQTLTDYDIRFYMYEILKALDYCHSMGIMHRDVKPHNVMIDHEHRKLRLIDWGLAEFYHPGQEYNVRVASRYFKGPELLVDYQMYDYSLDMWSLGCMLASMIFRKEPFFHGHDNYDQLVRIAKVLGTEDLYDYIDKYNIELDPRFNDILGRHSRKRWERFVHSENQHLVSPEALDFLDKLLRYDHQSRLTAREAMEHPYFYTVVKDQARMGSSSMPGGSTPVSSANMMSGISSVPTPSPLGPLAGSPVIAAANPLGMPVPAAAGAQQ
Chain of UniProt O00148 (O00148 whole entry, looked up): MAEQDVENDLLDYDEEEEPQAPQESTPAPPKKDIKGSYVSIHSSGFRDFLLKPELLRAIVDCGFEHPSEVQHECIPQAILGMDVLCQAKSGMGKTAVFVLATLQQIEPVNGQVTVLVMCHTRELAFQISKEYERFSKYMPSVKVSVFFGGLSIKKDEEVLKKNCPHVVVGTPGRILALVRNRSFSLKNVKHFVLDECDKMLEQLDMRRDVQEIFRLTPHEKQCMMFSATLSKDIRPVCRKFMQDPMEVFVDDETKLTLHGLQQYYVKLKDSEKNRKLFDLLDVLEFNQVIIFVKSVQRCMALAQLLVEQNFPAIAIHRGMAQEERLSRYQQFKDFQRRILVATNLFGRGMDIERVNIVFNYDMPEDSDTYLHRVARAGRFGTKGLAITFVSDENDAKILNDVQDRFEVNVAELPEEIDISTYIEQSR
Chain of UniProt P19784 (P19784 whole entry, looked up): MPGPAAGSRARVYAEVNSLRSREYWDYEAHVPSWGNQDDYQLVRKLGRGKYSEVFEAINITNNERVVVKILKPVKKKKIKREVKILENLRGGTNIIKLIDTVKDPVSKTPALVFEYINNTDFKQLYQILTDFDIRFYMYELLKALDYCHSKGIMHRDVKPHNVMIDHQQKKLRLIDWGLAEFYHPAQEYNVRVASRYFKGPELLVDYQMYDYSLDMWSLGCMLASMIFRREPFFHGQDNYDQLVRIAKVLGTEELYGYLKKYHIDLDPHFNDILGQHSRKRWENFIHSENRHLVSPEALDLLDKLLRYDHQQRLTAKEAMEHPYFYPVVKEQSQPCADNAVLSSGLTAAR
Chain of UniProt O75911 (O75911 whole entry, looked up): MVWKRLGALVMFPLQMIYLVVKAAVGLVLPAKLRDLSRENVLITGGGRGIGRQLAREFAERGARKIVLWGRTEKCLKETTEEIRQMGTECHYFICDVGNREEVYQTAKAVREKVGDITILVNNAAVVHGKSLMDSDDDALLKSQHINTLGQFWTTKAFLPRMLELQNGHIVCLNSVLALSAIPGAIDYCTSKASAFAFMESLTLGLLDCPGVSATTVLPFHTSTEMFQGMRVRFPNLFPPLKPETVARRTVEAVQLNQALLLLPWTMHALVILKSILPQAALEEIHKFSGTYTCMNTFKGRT
Chain of UniProt Q96KP4 (Q96KP4 whole entry, looked up): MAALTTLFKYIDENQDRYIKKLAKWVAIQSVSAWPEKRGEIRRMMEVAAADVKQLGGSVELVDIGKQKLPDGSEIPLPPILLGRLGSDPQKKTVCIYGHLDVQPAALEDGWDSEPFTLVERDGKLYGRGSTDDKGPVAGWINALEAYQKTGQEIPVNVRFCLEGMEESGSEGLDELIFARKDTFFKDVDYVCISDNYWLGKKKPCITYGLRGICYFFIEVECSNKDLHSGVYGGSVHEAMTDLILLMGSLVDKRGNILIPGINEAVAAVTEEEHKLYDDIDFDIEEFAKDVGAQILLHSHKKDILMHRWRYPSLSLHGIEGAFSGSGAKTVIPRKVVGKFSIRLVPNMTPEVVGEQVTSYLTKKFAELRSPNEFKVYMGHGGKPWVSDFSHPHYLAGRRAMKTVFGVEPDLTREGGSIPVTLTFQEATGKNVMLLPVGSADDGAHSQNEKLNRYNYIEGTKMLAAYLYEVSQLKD
Chain of UniProt P61923 (P61923 whole entry, looked up): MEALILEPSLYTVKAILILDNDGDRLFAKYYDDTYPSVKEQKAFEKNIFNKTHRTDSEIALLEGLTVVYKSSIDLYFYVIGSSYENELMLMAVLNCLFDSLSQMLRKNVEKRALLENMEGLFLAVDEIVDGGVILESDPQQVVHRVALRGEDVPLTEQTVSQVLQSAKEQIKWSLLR
Chain of UniProt Q14203 (Q14203 whole entry, looked up): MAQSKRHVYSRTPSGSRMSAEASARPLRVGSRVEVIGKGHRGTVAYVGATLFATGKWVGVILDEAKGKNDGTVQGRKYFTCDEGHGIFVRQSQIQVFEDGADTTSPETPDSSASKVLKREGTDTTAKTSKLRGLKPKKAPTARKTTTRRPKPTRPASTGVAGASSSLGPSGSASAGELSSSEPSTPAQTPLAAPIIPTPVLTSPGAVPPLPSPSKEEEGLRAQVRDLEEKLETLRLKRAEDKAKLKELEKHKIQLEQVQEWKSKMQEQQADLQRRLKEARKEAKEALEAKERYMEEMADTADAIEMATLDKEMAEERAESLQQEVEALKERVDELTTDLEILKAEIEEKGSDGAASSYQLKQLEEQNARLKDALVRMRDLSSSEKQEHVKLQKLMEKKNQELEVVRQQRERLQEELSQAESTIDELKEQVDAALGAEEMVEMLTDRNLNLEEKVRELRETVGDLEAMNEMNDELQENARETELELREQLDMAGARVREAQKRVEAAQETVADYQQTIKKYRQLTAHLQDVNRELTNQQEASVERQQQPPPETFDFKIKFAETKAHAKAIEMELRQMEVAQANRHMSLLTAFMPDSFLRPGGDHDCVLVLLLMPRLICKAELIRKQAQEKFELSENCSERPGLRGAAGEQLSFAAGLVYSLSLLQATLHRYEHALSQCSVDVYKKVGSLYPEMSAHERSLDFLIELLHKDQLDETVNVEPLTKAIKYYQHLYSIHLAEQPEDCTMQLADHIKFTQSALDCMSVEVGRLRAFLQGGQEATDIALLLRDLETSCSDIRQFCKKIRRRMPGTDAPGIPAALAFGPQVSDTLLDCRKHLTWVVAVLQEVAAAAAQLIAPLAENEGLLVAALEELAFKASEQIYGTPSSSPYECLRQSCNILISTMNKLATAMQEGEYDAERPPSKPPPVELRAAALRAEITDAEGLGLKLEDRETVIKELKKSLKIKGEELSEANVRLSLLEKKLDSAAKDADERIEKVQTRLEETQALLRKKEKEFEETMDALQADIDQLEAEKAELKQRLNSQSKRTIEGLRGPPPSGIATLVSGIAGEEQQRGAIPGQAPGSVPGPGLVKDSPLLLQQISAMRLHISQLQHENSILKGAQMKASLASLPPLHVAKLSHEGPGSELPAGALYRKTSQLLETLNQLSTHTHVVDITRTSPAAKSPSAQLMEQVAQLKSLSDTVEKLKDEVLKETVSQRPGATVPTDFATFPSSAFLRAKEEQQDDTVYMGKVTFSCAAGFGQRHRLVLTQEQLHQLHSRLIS
Chain of UniProt Q9H2P9 (Q9H2P9 whole entry, looked up): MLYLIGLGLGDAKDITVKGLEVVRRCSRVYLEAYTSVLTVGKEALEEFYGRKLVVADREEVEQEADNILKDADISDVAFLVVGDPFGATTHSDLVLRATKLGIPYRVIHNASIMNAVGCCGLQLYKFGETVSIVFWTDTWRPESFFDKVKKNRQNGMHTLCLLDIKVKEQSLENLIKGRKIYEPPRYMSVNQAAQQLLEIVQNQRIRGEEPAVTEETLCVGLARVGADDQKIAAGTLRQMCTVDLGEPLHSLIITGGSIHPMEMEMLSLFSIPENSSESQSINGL

Target	log2 fold change [1]	log2 fold change [2]	log2 fold change [3]	log2 fold change [4]	log2 fold change [5]	log2 fold change [6]	log2 fold change [7]	log2 fold change [8]	log2 fold change [9]	log2 fold change [10]	log2 fold change [11]	log2 fold change [12]	log2 fold change [13]	log2 fold change [14]	log2 fold change [15]	log2 fold change [16]	log2 fold change [17]	log2 fold change [18]	log2 fold change [19]	log2 fold change [20]
CNDP2 (UniProt Q96KP4)	-0.11	0.039	0.003	0.005	0.1	-0.02	0.002	-0.031	0.047	0.013	-0.021	-0.017	-0.008	-0.255 (active)	0.037	0.244 (active)	-0.062	0.001	-0.002	0.212
COPZ1 isoform 4 (UniProt P61923)	0.084	0.055	0.081	0.166	-0.093	-0.011	-0.049	0.045	-0.077	-0.142	0.161	0.062	0.09	0.083	-0.022	-0.066	0.028	-0.044	-0.048	-0.088
CSNK2B (UniProt P67870)	-0.005	-0.012	0.324 (active)	0.025	0.053	-0.026	-0.006	-0.054	0.052	-0.022	-0.052	0.023	-0.073	0.027	-0.053	0.016	0.004	0.022	0.064	-0.05
CSPP1 (UniProt Q1MSJ5)	-0.031	-0.03	-0.028	-0.086	0.095	0.119	-0.195	0.027	0.218	-0.054	-0.103	-0.176	0.013	0.031	-0.089	0.056	-0.04	0.018	-0.013	-0.002
CHORDC1 (UniProt Q9UHD1)	0.033	0.004	0.007	0	-0.002	-0.029	-0.018	-0.012	-0.008	-0.026	-0.001	0.009	0.022	0.18	0.006	-0.011	0.022	-0.028	0.022	-0.031
CSNK2A1 (UniProt P68400)	0.077	0.019	0.337 (active)	0.056	-0.002	-0.004	-0.005	0.012	0.112	-0.024	-0.038	0.016	0.007	-0.021	-0.002	-0.007	-0.006	-0.003	0.027	-0.018
CPT1A (UniProt P50416)	0.407 (active)	0.261	0.004	-0.053	0.113	0.036	0.078	-0.014	-0.051	0.031	0.013	0.014	0.114	0.009	0.021	0.057	0.037	0.038	-0.056	-0.027
CUX1 isoform 3 (UniProt P39880)	-0.03	0.003	0.055	-0.006	0.005	0	0	0.067	-0.042	0.014	-0.01	-0.045	0.004	0.076	0.007	-0.116	0.032	-0.025	-0.012	0.007
DHRS3 (UniProt O75911)	-0.013	0.105	0.043	-0.006	0.085	-0.044	0.151	-0.006	-0.011	0.071	0.02	-0.051	-0.024	-0.044	-0.025	0.059	-0.043	0.035	-0.032	0.011
CTNNBL1 (UniProt Q8WYA6)	0.027	0.148	-0.004	-0.015	0.417 (active)	0.023	0.101	-0.013	-0.027	0.022	0	-0.011	-0.032	0.015	0	-0.058	0.033	0.058	-0.103	0.043
DCTN1 (UniProt Q14203)	0.03	-0.048	0.009	0.008	-0.02	0.008	0.119	-0.019	0.01	-0.002	-0.005	-0.021	-0.005	0.027	0.001	-0.029	-0.002	-0.013	-0.023	-0.005
CSNK2A2 (UniProt P19784)	0.101	-0.059	0.321	0.172	-0.022	-0.047	0.012	0.078	0.135	0.004	-0.116	0.057	-0.071	0.099	-0.02	-0.1	-0.035	-0.015	0.009	-0.041
CSTF2 (UniProt P33240)	-0.023	0.011	0.014	-0.016	0.024	-0.009	-0.099	0.03	0.011	0.008	-0.006	-0.049	0.003	-0.025	0.044	0.051	0.033	0.036	0.03	-0.001
DDX39A (UniProt O00148)	-0.017	-0.171	-0.006	0.003	-0.025	0.001	0.163	-0.026	0.004	0.009	-0.004	0.021	0.006	-0.022	0.004	-0.104	-0.008	-0.046	-0.004	0.093
CNOT6L (UniProt Q96LI5)	-0.091	0.022	0.022	0.046	0.013	0.036	0.066	-0.005	0.037	-0.033	-0.03	-0.042	-0.076	-0.251	-0.001	0.065	0.064	0.012	-0.1	0.114
DPH5 isoform 5 (UniProt Q9H2P9)	-0.012	0.02	0.119	-0.002	0.02	-0.044	-0.024	-0.045	-0.018	0.04	0.009	0.025	0.126	-0.019	0.128	0.495 (active)	0.005	-0.024	0.143	0.101
